This is part of a sample that, as a whole, favours compounds with a hit. Of some 83,000 tested, about 20% had one in any assay.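 96-well plates, one dose, 48 hours. Percent growth reported; active if below 10.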 Unmarked numbers belong to inactive results. Activity calls are given as the source filed them.
Tested on: HL-60(TB) leukemia
Assay: NCI-60 one-dose screen, 48 h (100 = growth as untreated, 0 = no growth, -100 = all killed)
Conditions: 10 µM unless noted

Structure (SMILES): CCN(CC)c1ccc2c(c1)Oc1nc(N)c(C#N)c(N)c1C2Sc1ccc(F)cc1 (configuration not stated)
- growth: -18.4% (active)

Structure (SMILES): Cc1nn(-c2ccccc2)c2ncnc(N/N=C/c3ccccc3)c12
- growth: 91.5%

Structure (SMILES): CC(=O)Oc1ccccc1C(=O)Nc1cc(C(C)C)ccc1C
- growth: -28.4% (active)

Structure (SMILES): CC(C)C[C@@H]1N[C@@]2(C(=O)Nc3ccccc32)[C@@H](c2ccc(F)cc2)[C@@H]1C(=O)c1ccc(O)cc1
- growth: 105%

Structure (SMILES): N#Cc1nc(-c2ccccc2)oc1S(=O)(=O)N1CCCCC1
- growth: 10.5%

Structure (SMILES): CC1(COc2ccc3ncc(C#Cc4cncc(C(=O)Nc5cc(C(C)(C)C)on5)c4)n3n2)COC1
- growth: 23%

Structure (SMILES): CCN(CC)CCOc1ccc(C(=C(C)c2ccc(OC)cc2)c2ccc(OCCN(CC)CC)cc2)cc1
- growth: -42.9% (active)

— PubChem BioAssay (NCI)
